Results as given in PubChem BioAssay (NCI).
“And” between values parts separate entries of the source, which are not always exact repeats. Equal entries are not always repeated. The panel holds about 79,000 compounds, 15% with a hit somewhere; the sample as a whole holds those more often. Cut-off read from the data, not from the text of the source: active = growth inhibition above about 70%; inactive = the rest.

What was measured:
[1] = NCI Yeast Anticancer Drug Screen. Data for the mec2-1 strain (AID 157); conditions: S. cerevisiae mec2-1 strain, active compounds read high; at 50.0 µM unless noted
Summary of the method: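 Test agents were screened against the mec2-1 yeast strain, with defined DNA repair or cell cycle alteration. Growth was scored as inhibition against vehicle-only controls.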

[2] = NCI Yeast Anticancer Drug Screen. Data for the sgs1 mgt1 strain (AID 161);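 note: 0% = growth of cultures given vehicle only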; conditions: S. cerevisiae sgs1 mgt1 strain, active compounds read high; at 50.0 µM unless noted
Summary of the method: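 Read-out: growth inhibition vs vehicle controls. Cells: mutant yeast strain deficient in DNA damage repair.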

[3] = NCI Yeast Anticancer Drug Screen. Data for the cln2 rad14 strain (AID 165);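 note: 0% = growth equal to vehicle treated cultures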; conditions: S. cerevisiae cln2 rad14 strain, active compounds read high; at 50.0 µM unless noted
Summary of the method: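 Growth of compound-exposed yeast (cln2 rad14 genotype) measured and expressed as inhibition relative to vehicle.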

[4] = NCI Yeast Anticancer Drug Screen. Data for the bub3 strain (AID 167); conditions: S. cerevisiae bub3 mutant strain, active compounds read high; at 50.0 µM unless noted
Summary of the method: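 Growth of a checkpoint-deficient yeast mutant is measured after compound exposure. Values represent inhibition relative to vehicle.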

[5] = NCI Yeast Anticancer Drug Screen. Data for the mlh1 rad18 strain (AID 175); conditions: S. cerevisiae mlh1 rad18 strain growth inhibition, active compounds read high; at 50.0 µM unless noted
Summary of the method: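 In this whole-cell yeast screen, a strain with altered DNA damage repair is challenged with compound, and its growth is measured against matched vehicle-treated controls.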

Measured: growth inhibition

CCCC(C)C(C(=O)OCC)C(=O)OCC (stereo unspecified)
inactive: [1] -14.5% and -5.6% | [2] -9.85% and 10.9% | [3] 21.5% and -17.4% | [4] -11.3% and -14% | [5] -15.3% and -7.4%

O=c1cc(-c2ccccc2)[nH]c2c(F)ccc(F)c12
inactive: [1] -46.5% | [2] -34.5% | [3] 11.3% | [4] -34.9% | [5] -18.9%

CCC(=N\NC(=S)NCCN(C)C)/C(C)=N/NC(=S)NCCN(C)C
inactive: [1] 13.2% | [2] 52.2% | [3] 4.95% | [4] 16.5% | [5] 54.9%

O=C(O)C1CCC(=O)N1Cc1c[nH]c2ccccc12 (stereo unspecified)
inactive: [1] -7.4% | [2] -10.2% | [3] -0.15% | [4] 15.4% | [5] -10.8%

OCC1=CC(O)C2C=COC(OC3OC(CO)C(O)C(O)C3O)C12 (stereo unspecified)
inactive: [1] -24.6% | [2] -19.1% | [3] -6.45% | [4] -32% | [5] -31.1%

N#C/C(=C1/c2cc([N+](=O)[O-])ccc2-c2c1cc([N+](=O)[O-])cc2[N+](=O)[O-])N1CCCCC1
inactive: [1] -5.3% | [2] 2.5% | [3] -17.8% | [4] -22.8% | [5] -13.7%

O=C(O)c1ccc(P(=O)(O)O)cc1[N+](=O)[O-]
inactive: [1] 9.65% | [2] -9.45% | [3] 1.75% | [4] 4.25% | [5] -7%

C=CCSc1cccc(C)c1
inactive: [1] 14.9% | [2] -12.6% | [3] -25.6% | [4] -14.1% | [5] -16.1%

CC1(C)COC(=S)N1
inactive: [1] 6.85% and -21.8% | [2] 0.5% and -14.8% | [3] 11.4% and -25.3% | [4] 9.55% and -26.9% | [5] 19.1% and -27.2%

Clc1cccc(Cl)c1C1SCc2nc3cc4ccccc4cc3n21 (stereo unspecified)
inactive: [1] -12.1% | [2] 24.9% | [3] -0.55% | [4] 14% | [5] 14%

[N-]=[N+]=CC(=O)C1OC12C1CC3CC(C1)CC2C3 (stereo unspecified)
inactive: [1] -5.85% | [2] 2.45% | [3] -6.25% | [4] 5.2% | [5] 4.55%

C(#Cc1ccccc1)CC#Cc1ccccc1
inactive: [1] 10.2% | [2] -11.7% | [3] -0.3% | [4] -11.2% | [5] 3.05%

CC(=O)Nc1ccc(N(C)C)cc1
inactive: [1] -3.4% | [2] 0.55% | [3] 10.2% | [4] 14.7% | [5] -7.85%

c1ccc(NN=Nc2ncnc3nc[nH]c23)cc1
inactive: [1] 5.9% | [2] -2.2% | [3] -11.8% | [4] 7.7% | [5] 2.7%

C=C1CC(C)(COc2ccc3ccc(=O)oc3c2)OC1=O (stereo unspecified)
inactive: [1] 15.4% | [2] 49% | [3] 37.5% | [4] 17.6% | [5] 41%

Cc1ccc(S(=O)(=O)N/N=C(\c2nc3ccc(Cl)cc3[nH]c2=O)C(O)c2cccc([N+](=O)[O-])c2)cc1 (stereo unspecified)
inactive: [1] -24% | [2] -9.35% | [3] 11.7% | [4] -22.6% | [5] -0.5%

CCCNC(=O)Cn1c(-c2ccccc2)cc2ccccc21
inactive: [1] 5.5% | [2] 16.7% | [3] 18.4% | [4] 27.9% | [5] -52.8%

CC(=O)c1cc([N+](=O)[O-])ccc1OCC(=O)O
inactive: [1] 4.85% | [2] 3.75% | [3] 1.85% | [4] 9.85% | [5] 9.6%

CC(=O)CC/C=C(\C)CC(C)C
inactive: [1] 11.6% | [2] 2.85% | [3] 13.6% | [4] 9.8%

COC(=O)/C=C(\C(=O)OC)N1CCCCC1
inactive: [1] -3.8% | [2] -6.55% | [3] -29.9% | [4] 2.3% | [5] -23.1%

C=C1C(=O)OC2/C=C(\COC(C)=O)CCC(OC(C)=O)C3=CC(OC3=O)C12 (stereo unspecified)
inactive: [2] -22.2% | [3] -6.5% | [4] -30.1%

O=C(Nc1ccc([N+](=O)[O-])cc1C(=O)O)c1ccc([N+](=O)[O-])cc1
inactive: [1] -3.6% | [2] 0.1% | [3] 18.5% | [4] -22.3% | [5] 2%

CC1=C(C#N)C(=C(C#N)C#N)OC1(C)Cc1ccccc1 (stereo unspecified)
inactive: [1] 6.35% | [2] 24.6% | [3] 8.55% | [4] 2.85% | [5] 33.1%

CC1CN(CCO)CCN1Cc1ccccc1 (stereo unspecified)
inactive: [1] -12.3% | [2] -16.6% | [3] -5.1% | [4] -12.6% | [5] -5.8%

CN(C)Cc1ccccc1CC1(O)CCCC1
inactive: [1] -2.75% | [2] -4.3% | [3] -10.1% | [4] 0.3%
